Results taken from PubChem BioAssay (EPA / NIEHS).
Records with an inconclusive call do not appear. Calls of active or inactive are those of the source. Rule for the calls, unless noted: active = hit-call score of the fitted dose curve at least 0.9, where 1 is the maximum; inactive = score below 0.9.

Experiments:
[1] = target: Paired box protein Pax-6 (Homo sapiens) (UniProt P26367); experiment: ATG_Pax6_CIS: Attagene CIS-FACTORIAL HepG2 Assay for human Paired Box 6 (PAX6) (AID 2282956); conditions: HepG2 CIS-FACTORIAL PAX6 reporter transcription, RNA readout; actives raise or lower the signal
Paired box protein Pax-6 (Homo sapiens), sequence (P26367 whole entry, looked up): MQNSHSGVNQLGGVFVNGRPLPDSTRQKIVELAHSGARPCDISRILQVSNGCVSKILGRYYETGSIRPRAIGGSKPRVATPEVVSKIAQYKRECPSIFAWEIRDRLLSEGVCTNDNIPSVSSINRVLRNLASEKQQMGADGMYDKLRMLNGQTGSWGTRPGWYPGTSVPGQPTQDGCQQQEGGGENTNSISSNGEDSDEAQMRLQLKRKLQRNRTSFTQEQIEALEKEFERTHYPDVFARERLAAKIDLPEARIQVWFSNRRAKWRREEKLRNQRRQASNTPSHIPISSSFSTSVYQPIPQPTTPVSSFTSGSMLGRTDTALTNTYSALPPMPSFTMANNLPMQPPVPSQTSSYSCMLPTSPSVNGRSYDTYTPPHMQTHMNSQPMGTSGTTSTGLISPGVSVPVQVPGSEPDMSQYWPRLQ
How it was run: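 Fluorescent RT-PCR products separated by capillary electrophoresis report PAX6-linked promoter mRNA in HepG2 cells 24 h post-dose. Curves fitted bidirectionally, DMSO as negative control.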

[2] = ATG_PXRE_CIS: Attagene CIS-FACTORIAL HepG2 Assay for human Pregnane X Receptor Element (PXRE) (AID 2282957); conditions: HepG2 Attagene CIS-FACTORIAL PXRE reporter, mRNA; actives raise or lower the signal
How it was run: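 After a 24 h chemical incubation, total RNA from transfected HepG2 cells was reverse-transcribed and reporter cDNA amplified, FAM-labeled, HpaI-digested and sized by capillary electrophoresis. DMSO served as baseline for bidirectional curve fitting.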

[3] = ATG_PPRE_CIS: Attagene CIS-FACTORIAL HepG2 Assay for human Peroxisome Proliferator-activated Response Element (PPRE) (AID 2282958); conditions: HepG2 PPRE cis-element reporter, Attagene transcription factor profiling; actives raise or lower the signal
How it was run: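 PPRE activity in HepG2: transient cis-reporter transfection, 24 h compound incubation, reporter mRNA by RT-PCR and CE fluorescence; gain/loss fitted against DMSO.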

[4] = ATG_RORE_CIS: Attagene CIS-FACTORIAL HepG2 Assay for human RAR-related Orphan Receptor Element (RORE) (AID 2282959); conditions: HepG2 Attagene cis-factorial RORE reporter, mRNA; actives raise or lower the signal
How it was run: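 A 24-hour exposure of transfected HepG2 hepatoma cells precedes RNA isolation and reporter RT-PCR. Labeled products are digested with HpaI and resolved by capillary electrophoresis, with gain or loss of signal scored relative to DMSO.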

[5] = ATG_Sox_CIS: Attagene CIS-FACTORIAL HepG2 Assay for human SRY-box transcription factor (SOX) (AID 2282960); conditions: HepG2 Attagene cis-factorial SOX reporter, mRNA; actives raise or lower the signal
How it was run: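 HepG2, cis reporter units, 24 h exposure. Reporter mRNA: RT-PCR → FAM labelling → HpaI → CE fluorescence. Bidirectional fit vs DMSO.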

[6] = target: Transcription factor Sp1 (Homo sapiens) (UniProt P08047); experiment: ATG_Sp1_CIS: Attagene CIS-FACTORIAL HepG2 Assay for human Specificity Protein 1 (Sp1) (AID 2282961); conditions: HepG2 Sp1 cis-reporter transcription, actives raise or lower the signal
Transcription factor Sp1 (Homo sapiens), sequence (P08047 whole entry, looked up, the tested form may be a part): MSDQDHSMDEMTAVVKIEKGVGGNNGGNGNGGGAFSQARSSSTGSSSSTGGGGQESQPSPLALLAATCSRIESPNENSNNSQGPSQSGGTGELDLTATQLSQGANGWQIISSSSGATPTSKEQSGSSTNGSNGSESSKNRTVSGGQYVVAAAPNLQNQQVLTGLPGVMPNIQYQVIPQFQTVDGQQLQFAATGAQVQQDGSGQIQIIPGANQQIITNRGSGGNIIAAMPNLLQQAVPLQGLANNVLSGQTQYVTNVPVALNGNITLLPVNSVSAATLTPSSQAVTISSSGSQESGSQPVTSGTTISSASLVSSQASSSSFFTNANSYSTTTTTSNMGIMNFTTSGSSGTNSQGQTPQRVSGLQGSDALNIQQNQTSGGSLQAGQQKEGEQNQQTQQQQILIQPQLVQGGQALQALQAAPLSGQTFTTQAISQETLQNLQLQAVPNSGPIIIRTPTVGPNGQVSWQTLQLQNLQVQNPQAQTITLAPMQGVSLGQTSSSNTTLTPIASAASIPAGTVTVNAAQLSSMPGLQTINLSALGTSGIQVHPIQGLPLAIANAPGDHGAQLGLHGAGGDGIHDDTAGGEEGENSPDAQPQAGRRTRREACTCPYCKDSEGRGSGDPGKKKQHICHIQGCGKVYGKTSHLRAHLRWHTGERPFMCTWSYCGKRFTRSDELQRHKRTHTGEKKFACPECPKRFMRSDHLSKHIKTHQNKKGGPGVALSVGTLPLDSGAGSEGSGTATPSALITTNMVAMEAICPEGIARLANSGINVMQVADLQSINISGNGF
How it was run: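 Liver-derived HepG2 cells, cis-element reporter library, 24 h treatment; RNA isolated, cDNA amplified with reporter-specific primers, FAM-labeled fragments sized on capillary analyzer. DMSO baseline, bidirectional curve fit.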

[7] = ATG_SREBP_CIS: Attagene CIS-FACTORIAL HepG2 Assay for human Sterol Regulatory Element Binding (SREBP) (AID 2282962); conditions: HepG2 Attagene cis-factorial SREBP reporter, mRNA; actives raise or lower the signal
How it was run: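 Endogenous factor activity is measured in HepG2 through multiplexed reporter units under cis-element control. Following a 24 h incubation, reporter transcripts are reverse-transcribed, PCR-amplified and sized by capillary electrophoresis; activity is fitted in both directions relative to DMSO.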

[8] = target: Signal transducer and activator of transcription 3 (Homo sapiens) (UniProt P40763); experiment: ATG_STAT3_CIS: Attagene CIS-FACTORIAL HepG2 Assay for human Signal Transducer and Activator of Transcription 3 (STAT3) (AID 2282963); conditions: HepG2, Attagene cis-factorial STAT3 reporter transcription; actives raise or lower the signal
Signal transducer and activator of transcription 3 (Homo sapiens), sequence (P40763 whole entry, looked up, the tested form may be a part): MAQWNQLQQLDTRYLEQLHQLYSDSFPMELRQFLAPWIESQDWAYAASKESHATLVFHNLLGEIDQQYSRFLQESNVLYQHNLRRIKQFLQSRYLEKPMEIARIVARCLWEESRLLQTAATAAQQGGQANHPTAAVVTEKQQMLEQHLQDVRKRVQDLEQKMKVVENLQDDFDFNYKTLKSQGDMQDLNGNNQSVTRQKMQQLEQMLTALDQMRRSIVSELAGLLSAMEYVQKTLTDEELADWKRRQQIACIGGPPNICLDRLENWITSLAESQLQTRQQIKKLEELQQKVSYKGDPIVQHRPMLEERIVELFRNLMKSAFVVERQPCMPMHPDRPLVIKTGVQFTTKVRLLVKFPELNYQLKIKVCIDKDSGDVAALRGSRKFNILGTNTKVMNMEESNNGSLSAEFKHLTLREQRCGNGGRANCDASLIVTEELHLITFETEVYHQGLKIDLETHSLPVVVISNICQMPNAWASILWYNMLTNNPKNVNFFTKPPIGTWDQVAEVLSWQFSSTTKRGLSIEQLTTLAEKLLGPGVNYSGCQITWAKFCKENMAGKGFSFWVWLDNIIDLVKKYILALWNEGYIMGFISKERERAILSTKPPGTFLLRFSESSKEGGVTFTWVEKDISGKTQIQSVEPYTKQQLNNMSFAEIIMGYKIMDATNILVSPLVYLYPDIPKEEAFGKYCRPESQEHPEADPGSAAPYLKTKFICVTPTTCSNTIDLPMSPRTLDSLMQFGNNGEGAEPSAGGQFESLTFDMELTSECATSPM
How it was run: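 Fluorescence intensity of 6-FAM-labelled reporter fragments, separated by capillary electrophoresis after RT-PCR, gave the signal. Cells were HepG2 transfected with cis-element reporter units and treated 24 h; fitting was bidirectional relative to DMSO.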

[9] = ATG_TA_CIS: Attagene CIS-FACTORIAL HepG2 Assay for human TA Basal Promoter (AID 2282964); conditions: HepG2 Attagene CIS-factorial TA basal promoter reporter; actives raise or lower the signal
How it was run: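 Transfected HepG2, 24 h compound exposure; RNA → RT-PCR → FAM primer extension → HpaI cut → CE fluorescence. Gain/loss-of-signal fitted against DMSO negative control. Background-control readout.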

[10] = ATG_TCF_b_cat_CIS: Attagene CIS-FACTORIAL HepG2 Assay for human T-Cell-Factor with beta-catenin (TCF/b-cat) (AID 2282965); conditions: HepG2 TCF/beta-catenin cis-reporter transcription, actives raise or lower the signal
How it was run: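 HepG2, transient MRTU transfection, cis-element-driven reporters (endogenous TFs). 24 h compound exposure. Readout: reporter mRNA by RT-PCR + 6-FAM primer extension, HpaI digest, capillary electrophoresis. Gain/loss fit vs DMSO baseline.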

[11] = ATG_TAL_CIS: Attagene CIS-FACTORIAL HepG2 Assay for human TAL Basal Promoter (AID 2282966); conditions: HepG2 Attagene cis-factorial TAL promoter reporter; actives raise or lower the signal;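 note: background control endpoint measuring basal TAL promoter reporter mRNA not a specific factor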
How it was run: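 Basal-promoter background-control endpoint from a multiplexed HepG2 reporter panel. Cells were exposed 24 h, then reporter mRNA was read by RT-PCR/CE fluorescence and fitted in both directions relative to DMSO.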

[12] = ATG_TGFb_CIS: Attagene CIS-FACTORIAL HepG2 Assay for human Transforming Growth Factor (TGF) (AID 2282967); conditions: HepG2 Attagene CIS TGFb reporter, mRNA transcription; actives raise or lower the signal
How it was run: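 Readout: fluorescently labeled reporter cDNA fragments resolved by capillary electrophoresis after RT-PCR. Transfected HepG2 cells dosed for 24 h; endogenous TF activity at TGFB1-linked cis element; gain or loss fitted relative to DMSO.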

[13] = ATG_VDRE_CIS: Attagene CIS-FACTORIAL HepG2 Assay for human Vitamin D Receptor Element (VDRE) (AID 2282968); conditions: HepG2 VDRE cis-reporter transcription, actives raise or lower the signal
How it was run: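 Compounds were applied for 24 h to HepG2 cells transfected with promoter-regulated reporter units. Total RNA was reverse-transcribed, and reporter amplicons were fluorescently labelled and sized by capillary electrophoresis.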

[14] = target: Estrogen receptor (Homo sapiens) (UniProt P03372); experiment: ATG_ERa_TRANS: Attagene TRANS-FACTORIAL HepG2 Assay for human Estrogen Receptor alpha (ERa) (AID 2282970; active = hit-call score of the fitted dose curve at least 0.9, where 1 is the maximum); conditions: HepG2 Attagene TRANS ERa GAL4 reporter, mRNA
Estrogen receptor (Homo sapiens), sequence (P03372 whole entry, looked up, the tested form may be a part): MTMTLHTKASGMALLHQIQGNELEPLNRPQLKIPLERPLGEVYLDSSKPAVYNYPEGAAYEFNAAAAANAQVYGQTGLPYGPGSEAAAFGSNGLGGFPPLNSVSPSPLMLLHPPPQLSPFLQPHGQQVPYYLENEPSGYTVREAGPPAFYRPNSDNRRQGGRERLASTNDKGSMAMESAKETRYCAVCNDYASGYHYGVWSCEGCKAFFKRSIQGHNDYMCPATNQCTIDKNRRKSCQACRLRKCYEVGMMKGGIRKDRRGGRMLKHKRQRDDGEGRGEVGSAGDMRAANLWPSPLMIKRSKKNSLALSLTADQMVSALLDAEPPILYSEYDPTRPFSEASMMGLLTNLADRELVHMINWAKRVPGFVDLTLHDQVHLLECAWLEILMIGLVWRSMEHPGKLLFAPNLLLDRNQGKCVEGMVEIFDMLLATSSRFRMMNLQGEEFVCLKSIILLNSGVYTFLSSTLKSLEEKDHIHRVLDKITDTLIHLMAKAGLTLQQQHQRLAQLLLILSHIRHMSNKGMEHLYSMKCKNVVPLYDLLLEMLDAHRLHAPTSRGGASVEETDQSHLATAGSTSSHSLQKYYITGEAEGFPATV
How it was run: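 Gal4-fusion ERa transactivation, measured as reporter transcript level in transiently transfected HepG2 cells. Exposure 24 h; RT-PCR plus capillary electrophoresis with fluorescence detection.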

[15] = target: X-box-binding protein 1 (Homo sapiens) (UniProt P17861); experiment: ATG_Xbp1_CIS: Attagene CIS-FACTORIAL HepG2 Assay for human X-box Binding Protein 1 (XBP1) (AID 2282972); conditions: HepG2 XBP1 cis-element reporter, Attagene multiplex; actives raise or lower the signal
X-box-binding protein 1 (Homo sapiens), sequence (P17861 whole entry, looked up): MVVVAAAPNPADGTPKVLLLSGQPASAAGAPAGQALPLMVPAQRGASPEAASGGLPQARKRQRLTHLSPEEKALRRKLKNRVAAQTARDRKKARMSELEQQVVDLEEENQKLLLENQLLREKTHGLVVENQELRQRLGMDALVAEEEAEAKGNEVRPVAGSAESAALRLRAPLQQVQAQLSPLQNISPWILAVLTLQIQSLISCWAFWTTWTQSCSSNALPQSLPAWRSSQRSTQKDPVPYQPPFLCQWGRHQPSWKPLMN
How it was run: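 Multiplexed cis-reporter readout in transfected HepG2 liver cells. Exposure lasted 24 hours. Activity in either direction was fitted against DMSO as negative control and baseline.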

[16] = ATG_GAL4_TRANS: Attagene TRANS-FACTORIAL HepG2 Assay for GAL4 (Internal Marker) (AID 2282976; active = hit-call score of the fitted dose curve at least 0.9, where 1 is the maximum); conditions: HepG2 Attagene TRANS GAL4 internal marker reporter
How it was run: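 Background-control readout: GAL4-UAS reporter transcript in transiently transfected HepG2 cells after 24 h compound exposure. Measured by RT-PCR, 6-FAM primer extension, HpaI digest and capillary electrophoresis; gain-of-signal fit versus DMSO.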

[17] = target: Estrogen-related receptor gamma (Homo sapiens) (UniProt P62508); experiment: ATG_ERRg_TRANS: Attagene TRANS-FACTORIAL HepG2 Assay for human Estrogen-Related Receptor gamma (ERRg) (AID 2282977; active = hit-call score of the fitted dose curve at least 0.9, where 1 is the maximum;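 note: hits increase reporter signal over DMSO so potencies reflect activators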); conditions: HepG2 Attagene TRANS reporter, ERRg transactivation
Estrogen-related receptor gamma (Homo sapiens), sequence (P62508 whole entry, looked up, the tested form may be a part): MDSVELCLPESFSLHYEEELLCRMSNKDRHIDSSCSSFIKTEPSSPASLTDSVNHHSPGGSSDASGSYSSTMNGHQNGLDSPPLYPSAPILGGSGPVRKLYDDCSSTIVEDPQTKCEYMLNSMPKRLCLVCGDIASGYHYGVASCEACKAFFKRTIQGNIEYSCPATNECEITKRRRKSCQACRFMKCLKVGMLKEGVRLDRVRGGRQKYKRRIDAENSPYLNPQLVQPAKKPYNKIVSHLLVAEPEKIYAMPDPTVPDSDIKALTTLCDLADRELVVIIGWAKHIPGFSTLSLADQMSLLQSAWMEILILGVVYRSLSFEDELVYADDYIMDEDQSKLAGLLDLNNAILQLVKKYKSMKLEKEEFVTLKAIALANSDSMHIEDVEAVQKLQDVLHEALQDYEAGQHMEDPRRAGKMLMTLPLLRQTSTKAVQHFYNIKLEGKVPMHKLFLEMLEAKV
How it was run: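 Induction of reporter transcripts through a chimeric NR-Gal4 protein is quantified in transfected human HepG2 liver cells after 24 h chemical exposure, using RT-PCR with capillary electrophoresis detection and DMSO as baseline.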

[18] = ATG_M_19_TRANS: Attagene TRANS-FACTORIAL HepG2 Assay for M19 Transcription Factor (Internal Marker) (AID 2282974; active = hit-call score of the fitted dose curve at least 0.9, where 1 is the maximum); conditions: HepG2 Attagene TRANS-FACTORIAL M19 internal marker reporter
How it was run: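 Transfected HepG2 (GAL4-UAS MRTUs), 24 h compound, TriZol RNA, DNase-treated RT, reporter PCR, FAM label, HpaI digest, CE fluorescence; gain vs DMSO.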

[19] = target: Nuclear receptor subfamily 1 group I member 3 (Homo sapiens) (UniProt Q14994); experiment: ATG_CAR_TRANS: Attagene TRANS-FACTORIAL HepG2 Assay for human Constitutive Androstane Receptor (CAR) (AID 2282969; active = hit-call score of the fitted dose curve at least 0.9, where 1 is the maximum;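 note: activators raise reporter mRNA above DMSO so AC50 marks induction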); conditions: HepG2 Attagene TRANS-FACTORIAL CAR reporter
Nuclear receptor subfamily 1 group I member 3 (Homo sapiens), sequence (Q14994 whole entry, looked up, the tested form may be a part): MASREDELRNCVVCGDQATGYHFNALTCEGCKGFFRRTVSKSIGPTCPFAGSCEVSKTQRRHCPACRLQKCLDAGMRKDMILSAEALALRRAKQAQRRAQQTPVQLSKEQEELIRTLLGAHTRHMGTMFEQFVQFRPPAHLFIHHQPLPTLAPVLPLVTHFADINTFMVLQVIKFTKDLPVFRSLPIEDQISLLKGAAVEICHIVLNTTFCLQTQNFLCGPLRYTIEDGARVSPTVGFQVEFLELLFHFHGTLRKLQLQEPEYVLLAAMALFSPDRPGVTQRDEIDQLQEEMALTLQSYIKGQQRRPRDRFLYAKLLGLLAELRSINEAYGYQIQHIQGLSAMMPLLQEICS
How it was run: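 Transiently transfected HepG2, multiplex TRANS reporters (CAR-Gal4 chimera driving GAL4-UAS reporter). 24 h dosing. Readout: reporter transcript by RT-PCR + capillary electrophoresis, fluorescence intensity; positive direction vs DMSO.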

[20] = target: Steroid hormone receptor ERR1 (Homo sapiens) (UniProt P11474); experiment: ATG_ERRa_TRANS: Attagene TRANS-FACTORIAL HepG2 Assay for human Estrogen-Related Receptor alpha (ERRa) (AID 2282971; active = hit-call score of the fitted dose curve at least 0.9, where 1 is the maximum); conditions: HepG2 Attagene TRANS reporter, ERRa transactivation
Steroid hormone receptor ERR1 (Homo sapiens), sequence (P11474 whole entry, looked up, the tested form may be a part): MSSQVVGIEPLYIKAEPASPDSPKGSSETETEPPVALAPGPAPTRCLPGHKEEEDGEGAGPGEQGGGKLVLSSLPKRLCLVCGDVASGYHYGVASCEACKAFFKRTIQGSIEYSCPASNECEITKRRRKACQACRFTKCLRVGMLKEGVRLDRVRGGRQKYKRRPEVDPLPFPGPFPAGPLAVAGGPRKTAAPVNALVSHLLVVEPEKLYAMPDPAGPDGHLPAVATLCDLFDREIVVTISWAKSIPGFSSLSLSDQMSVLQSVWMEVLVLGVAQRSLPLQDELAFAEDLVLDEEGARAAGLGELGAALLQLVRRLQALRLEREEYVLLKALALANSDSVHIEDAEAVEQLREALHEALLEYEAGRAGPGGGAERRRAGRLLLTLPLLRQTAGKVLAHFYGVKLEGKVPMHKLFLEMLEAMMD
How it was run: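 HepG2 cells transiently transfected with GAL4-UAS reporter units and chimeric NR-Gal4 constructs; after 24 hour compound incubation, reporter mRNA quantified by RT-PCR, fluorescent labelling and capillary electrophoresis, gain of signal versus DMSO.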

Measured: AC50

Nc1ccc(Oc2ccc(N)c(N)c2)cc1
active: [3] 58.4 µM | [4] 27.5 µM
not listed: [18] | [19] | [20]
inactive: all other assays above

Cc1ccccc1C
active: [2] 36.5 µM
not listed: [14] | [18] | [19] | [20]
inactive: all other assays above

NC(=O)NNC(N)=O
not listed: [14] | [16] | [18] | [19] | [20]
inactive: all other assays above

CCC(CO)CO
not listed: [17] | [18] | [19] | [20]
inactive: all other assays above

CCc1nccnc1C
not listed: [12] | [14] | [19] | [20]
inactive: all other assays above

O=C1CCCCCCCCCCCCCCCO1
active: [7] 100 µM
not listed: [13] | [16] | [17] | [18]
inactive: all other assays above

C=CCOCC(O)CCl (stereo not given)
active: [2] 35.5 µM | [13] 34.8 µM
not listed: [17] | [18] | [19] | [20]
inactive: all other assays above

CCOC(F)(F)C(F)(F)C(F)(F)C(F)(F)F
not listed: [14] | [17] | [18] | [19] | [20]
inactive: all other assays above

c1ccc2c(c1)ccc1ncccc12
active: [2] 25.3 µM
not listed: [13] | [19]
inactive: all other assays above
